In general, inhibition refers to the drop in the measured response relative to a control, in per cent.

This is an account of results in ChEMBL document CHEMBL1961873, “Compounds: GSK PKIS; Assays: Nanosyn kinase panel” (2012).

In experiment [1] the target is Ribosomal protein S6 kinase alpha-6 (Homo sapiens) (UniProt Q9UK32). Particulars: at 1 µM.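 Also: each value is a mean inhibition of RSK4 from a GSK PKIS panel screen.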
For experiment [2], the target named is T1, Serine/threonine-protein kinase Sgk1 (Homo sapiens) (UniProt O00141).
T1 sequence (whole entry): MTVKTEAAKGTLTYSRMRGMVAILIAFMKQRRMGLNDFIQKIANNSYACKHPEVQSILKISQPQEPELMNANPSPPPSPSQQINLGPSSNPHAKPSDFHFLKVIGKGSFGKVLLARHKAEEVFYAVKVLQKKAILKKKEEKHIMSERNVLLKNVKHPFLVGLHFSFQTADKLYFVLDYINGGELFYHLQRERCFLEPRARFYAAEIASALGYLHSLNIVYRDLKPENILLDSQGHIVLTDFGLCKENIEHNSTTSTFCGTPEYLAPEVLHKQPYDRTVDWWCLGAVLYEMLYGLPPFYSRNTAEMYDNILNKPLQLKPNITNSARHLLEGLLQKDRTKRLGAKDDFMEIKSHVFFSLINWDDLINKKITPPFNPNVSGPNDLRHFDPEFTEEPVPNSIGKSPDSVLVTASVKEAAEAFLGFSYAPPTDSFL
The conditions noted are these: at 0.1 µM.

The target in experiment [3] is T1, Serine/threonine-protein kinase Sgk1 (Homo sapiens). Particulars: at 1 µM.
Experiment [4] deals with T2, Serine/threonine-protein kinase Sgk2 (Homo sapiens) (UniProt Q9HBY8).
T2 sequence (whole entry): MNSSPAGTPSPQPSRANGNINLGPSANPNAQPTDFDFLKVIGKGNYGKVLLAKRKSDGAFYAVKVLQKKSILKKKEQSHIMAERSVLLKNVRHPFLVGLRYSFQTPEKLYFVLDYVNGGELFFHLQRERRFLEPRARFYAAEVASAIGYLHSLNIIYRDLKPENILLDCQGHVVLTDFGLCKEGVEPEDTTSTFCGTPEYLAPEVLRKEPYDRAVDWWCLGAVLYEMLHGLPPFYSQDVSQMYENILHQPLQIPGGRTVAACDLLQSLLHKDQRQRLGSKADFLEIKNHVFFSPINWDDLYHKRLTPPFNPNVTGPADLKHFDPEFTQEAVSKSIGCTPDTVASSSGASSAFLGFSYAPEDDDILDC
The conditions noted are these: at 0.1 µM.

The target in experiment [5] is T2, Serine/threonine-protein kinase Sgk2 (Homo sapiens). Particulars: at 1 µM.
The target in experiment [6] is T3, Serine/threonine-protein kinase Sgk3 (Homo sapiens) (UniProt Q96BR1).
T3 sequence (whole entry): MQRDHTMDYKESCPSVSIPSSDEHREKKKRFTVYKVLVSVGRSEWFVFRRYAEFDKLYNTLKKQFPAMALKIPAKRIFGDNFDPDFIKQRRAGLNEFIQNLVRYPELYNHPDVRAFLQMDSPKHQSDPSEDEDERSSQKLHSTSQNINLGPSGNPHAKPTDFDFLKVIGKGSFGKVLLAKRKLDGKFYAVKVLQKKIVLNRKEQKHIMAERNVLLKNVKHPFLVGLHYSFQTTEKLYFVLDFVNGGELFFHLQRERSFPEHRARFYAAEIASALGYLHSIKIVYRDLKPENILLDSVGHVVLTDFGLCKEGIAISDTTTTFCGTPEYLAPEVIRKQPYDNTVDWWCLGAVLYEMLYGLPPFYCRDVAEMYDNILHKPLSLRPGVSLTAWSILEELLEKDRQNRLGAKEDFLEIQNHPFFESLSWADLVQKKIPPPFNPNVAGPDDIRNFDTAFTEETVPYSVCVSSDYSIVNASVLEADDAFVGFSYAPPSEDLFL
Particulars: at 0.1 µM.

In experiment [7] the target is T3, Serine/threonine-protein kinase Sgk3 (Homo sapiens). Particulars: at 1 µM.
Experiment [8] has as its target 5'-AMP-activated protein kinase catalytic subunit alpha-1 (Homo sapiens) (UniProt Q13131). Particulars: at 0.1 µM.
For experiment [9] the target is unchanged. The conditions noted are these: at 1 µM.
For experiment [10], the target named is 5'-AMP-activated protein kinase catalytic subunit alpha-2 (Homo sapiens) (UniProt P54646). Particulars: at 0.1 µM.
Chain of 5'-AMP-activated protein kinase catalytic subunit alpha-2 (Homo sapiens) (P54646 whole entry, looked up): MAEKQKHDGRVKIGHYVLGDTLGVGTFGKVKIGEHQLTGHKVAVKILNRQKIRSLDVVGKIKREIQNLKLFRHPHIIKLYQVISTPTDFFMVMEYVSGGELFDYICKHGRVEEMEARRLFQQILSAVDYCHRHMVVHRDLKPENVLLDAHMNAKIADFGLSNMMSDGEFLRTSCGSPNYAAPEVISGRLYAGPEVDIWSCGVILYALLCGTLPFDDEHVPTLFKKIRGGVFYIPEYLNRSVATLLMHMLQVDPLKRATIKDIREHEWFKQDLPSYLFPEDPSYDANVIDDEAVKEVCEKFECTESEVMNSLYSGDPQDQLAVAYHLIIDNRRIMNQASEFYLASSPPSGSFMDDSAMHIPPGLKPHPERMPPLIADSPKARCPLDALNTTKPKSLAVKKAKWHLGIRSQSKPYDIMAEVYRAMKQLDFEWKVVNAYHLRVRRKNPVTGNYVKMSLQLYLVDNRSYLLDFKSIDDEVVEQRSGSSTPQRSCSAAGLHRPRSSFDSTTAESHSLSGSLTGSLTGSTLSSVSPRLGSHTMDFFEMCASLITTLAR
For experiment [11] the target is unchanged. The conditions noted are these: at 1 µM.
The target in experiment [12] is T4, NUAK family SNF1-like kinase 1 (Homo sapiens) (UniProt O60285).
T4 sequence (whole entry): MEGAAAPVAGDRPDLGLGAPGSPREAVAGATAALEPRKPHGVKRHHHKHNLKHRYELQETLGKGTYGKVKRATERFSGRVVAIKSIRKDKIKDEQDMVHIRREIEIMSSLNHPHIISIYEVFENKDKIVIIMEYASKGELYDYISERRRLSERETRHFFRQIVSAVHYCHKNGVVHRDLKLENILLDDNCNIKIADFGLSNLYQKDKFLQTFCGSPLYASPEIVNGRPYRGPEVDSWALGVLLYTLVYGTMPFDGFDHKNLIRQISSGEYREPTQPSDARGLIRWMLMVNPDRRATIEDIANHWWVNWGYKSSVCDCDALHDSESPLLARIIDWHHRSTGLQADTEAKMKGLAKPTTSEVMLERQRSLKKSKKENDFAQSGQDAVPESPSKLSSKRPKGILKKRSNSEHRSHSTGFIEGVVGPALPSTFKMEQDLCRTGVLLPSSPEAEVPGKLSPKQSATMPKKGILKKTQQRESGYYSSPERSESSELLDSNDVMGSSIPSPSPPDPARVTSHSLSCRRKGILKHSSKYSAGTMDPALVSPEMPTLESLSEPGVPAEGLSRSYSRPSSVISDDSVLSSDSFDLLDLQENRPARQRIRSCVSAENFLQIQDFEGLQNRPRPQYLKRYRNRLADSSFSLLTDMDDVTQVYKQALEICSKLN
The conditions noted are these: at 0.1 µM.

For experiment [13], the target named is T4, NUAK family SNF1-like kinase 1 (Homo sapiens). Particulars: at 1 µM.
For experiment [14], the target named is T5, Serine/threonine-protein kinase BRSK1 (Homo sapiens) (UniProt Q8TDC3).
T5 sequence (whole entry): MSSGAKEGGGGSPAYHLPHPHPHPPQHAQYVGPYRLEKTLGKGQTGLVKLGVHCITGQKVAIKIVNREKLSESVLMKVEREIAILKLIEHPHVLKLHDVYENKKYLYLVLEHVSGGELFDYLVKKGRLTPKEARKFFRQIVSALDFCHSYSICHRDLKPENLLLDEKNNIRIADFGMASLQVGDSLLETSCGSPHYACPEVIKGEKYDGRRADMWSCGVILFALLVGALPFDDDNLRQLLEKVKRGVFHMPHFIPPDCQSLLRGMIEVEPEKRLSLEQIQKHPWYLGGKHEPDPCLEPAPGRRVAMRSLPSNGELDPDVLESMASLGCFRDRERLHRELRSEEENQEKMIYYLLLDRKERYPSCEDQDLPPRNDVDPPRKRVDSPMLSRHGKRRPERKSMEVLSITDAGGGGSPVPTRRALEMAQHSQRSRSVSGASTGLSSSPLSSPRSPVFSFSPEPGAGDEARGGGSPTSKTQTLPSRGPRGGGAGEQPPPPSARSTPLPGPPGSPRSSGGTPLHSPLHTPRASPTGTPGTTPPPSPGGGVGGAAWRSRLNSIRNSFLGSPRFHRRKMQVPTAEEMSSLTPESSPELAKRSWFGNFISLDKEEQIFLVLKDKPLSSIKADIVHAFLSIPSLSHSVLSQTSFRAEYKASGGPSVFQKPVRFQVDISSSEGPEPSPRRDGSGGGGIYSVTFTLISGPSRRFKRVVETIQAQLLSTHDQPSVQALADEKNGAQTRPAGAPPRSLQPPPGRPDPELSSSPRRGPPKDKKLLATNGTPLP
The conditions noted are these: at 0.1 µM.

In experiment [15] the target is T5, Serine/threonine-protein kinase BRSK1 (Homo sapiens). The conditions noted are these: at 1 µM.
The target in experiment [16] is T6, Serine/threonine-protein kinase BRSK2 (Homo sapiens) (UniProt Q8IWQ3).
T6 sequence (whole entry): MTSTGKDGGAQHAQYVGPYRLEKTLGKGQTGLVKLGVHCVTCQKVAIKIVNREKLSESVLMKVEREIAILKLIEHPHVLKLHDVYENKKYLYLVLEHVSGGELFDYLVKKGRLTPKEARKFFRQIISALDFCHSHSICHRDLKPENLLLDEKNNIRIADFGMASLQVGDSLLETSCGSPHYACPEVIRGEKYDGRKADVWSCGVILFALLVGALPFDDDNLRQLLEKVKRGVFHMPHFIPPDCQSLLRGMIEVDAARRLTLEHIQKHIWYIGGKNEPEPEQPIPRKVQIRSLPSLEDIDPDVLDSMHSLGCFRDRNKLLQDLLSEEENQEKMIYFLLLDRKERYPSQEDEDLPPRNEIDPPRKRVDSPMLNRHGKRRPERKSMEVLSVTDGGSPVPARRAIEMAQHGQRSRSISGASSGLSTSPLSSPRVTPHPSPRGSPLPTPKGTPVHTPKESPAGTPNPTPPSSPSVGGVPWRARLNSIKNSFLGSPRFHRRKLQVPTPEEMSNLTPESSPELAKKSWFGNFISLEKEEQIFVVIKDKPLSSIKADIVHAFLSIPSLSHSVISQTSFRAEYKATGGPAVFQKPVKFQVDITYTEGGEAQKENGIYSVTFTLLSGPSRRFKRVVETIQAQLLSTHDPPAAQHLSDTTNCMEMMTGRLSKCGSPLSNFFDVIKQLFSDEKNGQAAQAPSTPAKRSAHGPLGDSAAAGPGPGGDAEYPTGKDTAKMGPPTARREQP
Particulars: at 0.1 µM.

Experiment [17] has as its target T6, Serine/threonine-protein kinase BRSK2 (Homo sapiens). The conditions noted are these: at 1 µM.
The target in experiment [18] is Calcium/calmodulin-dependent protein kinase type 1D (Homo sapiens) (UniProt Q8IU85). Particulars: at 0.1 µM.
Chain of Calcium/calmodulin-dependent protein kinase type 1D (Homo sapiens) (Q8IU85 whole entry, looked up): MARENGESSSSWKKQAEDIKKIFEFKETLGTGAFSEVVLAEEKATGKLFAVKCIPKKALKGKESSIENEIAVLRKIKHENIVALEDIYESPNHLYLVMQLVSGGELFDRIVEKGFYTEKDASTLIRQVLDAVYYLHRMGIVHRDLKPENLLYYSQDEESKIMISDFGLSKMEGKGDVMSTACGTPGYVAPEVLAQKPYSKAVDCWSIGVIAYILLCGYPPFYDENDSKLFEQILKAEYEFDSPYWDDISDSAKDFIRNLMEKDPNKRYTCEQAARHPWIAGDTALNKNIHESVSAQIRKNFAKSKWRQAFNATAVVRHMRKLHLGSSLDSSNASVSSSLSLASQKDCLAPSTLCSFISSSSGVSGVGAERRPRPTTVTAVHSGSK
For experiment [19] the target is unchanged. Particulars: at 1 µM.
Experiment [20] has as its target Calcium/calmodulin-dependent protein kinase type II subunit alpha (Homo sapiens) (UniProt Q9UQM7). Particulars: at 0.1 µM.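 Also: reported values are averages (mean inhibition of CAMK2A).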

Chain of Ribosomal protein S6 kinase alpha-6 (Homo sapiens) (Q9UK32 whole entry): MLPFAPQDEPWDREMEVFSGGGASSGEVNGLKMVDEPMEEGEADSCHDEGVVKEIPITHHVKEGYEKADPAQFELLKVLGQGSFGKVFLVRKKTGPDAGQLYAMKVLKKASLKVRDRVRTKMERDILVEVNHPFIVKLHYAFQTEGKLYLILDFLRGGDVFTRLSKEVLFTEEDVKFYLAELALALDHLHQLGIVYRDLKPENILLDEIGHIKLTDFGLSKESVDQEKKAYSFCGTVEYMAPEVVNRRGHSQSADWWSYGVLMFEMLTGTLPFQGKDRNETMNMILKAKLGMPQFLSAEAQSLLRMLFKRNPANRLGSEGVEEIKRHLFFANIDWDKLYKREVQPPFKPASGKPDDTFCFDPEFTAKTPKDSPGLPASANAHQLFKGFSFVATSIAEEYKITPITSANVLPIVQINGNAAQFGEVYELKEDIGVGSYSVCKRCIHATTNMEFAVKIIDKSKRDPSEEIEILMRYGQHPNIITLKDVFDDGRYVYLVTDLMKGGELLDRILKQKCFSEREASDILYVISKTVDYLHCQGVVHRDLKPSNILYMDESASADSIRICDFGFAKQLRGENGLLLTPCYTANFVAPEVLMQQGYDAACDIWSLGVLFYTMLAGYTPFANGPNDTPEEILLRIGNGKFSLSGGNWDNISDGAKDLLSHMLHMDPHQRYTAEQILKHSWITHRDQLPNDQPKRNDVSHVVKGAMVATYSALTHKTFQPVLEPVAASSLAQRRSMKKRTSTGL
Chain of Calcium/calmodulin-dependent protein kinase type II subunit alpha (Homo sapiens) (Q9UQM7 whole entry): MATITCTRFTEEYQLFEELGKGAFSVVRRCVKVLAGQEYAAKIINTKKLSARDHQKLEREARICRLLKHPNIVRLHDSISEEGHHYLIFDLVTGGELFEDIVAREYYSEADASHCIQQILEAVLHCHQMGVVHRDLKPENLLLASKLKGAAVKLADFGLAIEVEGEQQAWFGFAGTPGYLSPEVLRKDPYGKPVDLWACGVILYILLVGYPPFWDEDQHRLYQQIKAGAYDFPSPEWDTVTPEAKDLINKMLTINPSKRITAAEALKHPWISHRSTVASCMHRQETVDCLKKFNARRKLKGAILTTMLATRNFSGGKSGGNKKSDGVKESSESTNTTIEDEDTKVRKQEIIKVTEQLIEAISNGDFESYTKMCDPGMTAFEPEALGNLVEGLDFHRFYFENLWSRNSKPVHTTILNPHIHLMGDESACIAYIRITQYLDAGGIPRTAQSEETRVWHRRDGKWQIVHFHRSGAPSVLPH
Chain of 5'-AMP-activated protein kinase catalytic subunit alpha-1 (Homo sapiens) (Q13131 whole entry, looked up): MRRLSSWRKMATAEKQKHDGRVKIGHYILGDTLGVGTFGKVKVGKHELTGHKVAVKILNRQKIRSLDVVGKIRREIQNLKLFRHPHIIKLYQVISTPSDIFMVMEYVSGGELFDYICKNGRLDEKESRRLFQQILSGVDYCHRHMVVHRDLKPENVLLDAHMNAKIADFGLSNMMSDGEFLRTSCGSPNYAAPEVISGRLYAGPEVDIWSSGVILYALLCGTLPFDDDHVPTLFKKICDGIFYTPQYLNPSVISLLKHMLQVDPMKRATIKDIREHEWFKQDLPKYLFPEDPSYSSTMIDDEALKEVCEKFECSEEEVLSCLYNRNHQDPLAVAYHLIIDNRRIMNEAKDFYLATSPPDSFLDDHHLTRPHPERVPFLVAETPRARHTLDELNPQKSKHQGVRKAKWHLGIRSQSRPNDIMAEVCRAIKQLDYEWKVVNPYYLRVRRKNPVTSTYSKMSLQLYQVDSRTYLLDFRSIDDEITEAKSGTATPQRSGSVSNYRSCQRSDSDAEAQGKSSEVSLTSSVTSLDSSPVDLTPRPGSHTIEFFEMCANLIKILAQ

On to `COC(=O)Nc1nc2ccc(S(=O)(=O)c3ccc(NC(=O)Nc4cc(C(F)(F)F)ccc4F)cc3)cc2[nH]1`, for which the inhibition in [1] stood at 1.27%; in experiment [2], 3.1%; in [3], 0.95%; in [4], 3.28%; in experiment [5], 0.53%; in experiment [6], 2.89%. The inhibition turned out to be 1.57% in [7]; 1.79% in [8]; 1.58% in [9]; 2.21% in experiment [10]; 3.39% in experiment [11]; 3.25% in experiment [12]. For the same molecule, the inhibition amounted to 4.84% in experiment [13]; 3.17% in experiment [14]; 4.39% in experiment [15]; 2.33% in experiment [16]; 2.89% in [17]; 0.42% in [18]. The values for the inhibition in [19] and in experiment [20] were 1.45% and 3.34%, respectively.

Consider `COc1ccc(-c2oc3ncnc(N)c3c2-c2ccc(NC(=O)Nc3cc(C(F)(F)F)ccc3F)cc2)cc1`, for which the inhibition was found to be 17.4% in experiment [1]; 3.83% in experiment [2]; 8.65% in [3]; 4.57% in experiment [4]; 4.27% in [5]; 3.71% in experiment [6]. Further, the inhibition in experiment [7] amounted to 4.09%; in [8] it was 4.2%; in experiment [9], 8.8%; in experiment [10] it was 1.55%; in [11], 7.89%; in experiment [12], 4.62%. Moreover, the inhibition in [13] stood at 9.26%; in experiment [14], 5.38%; in [15] it was 11.7%; in experiment [16], 8.06%; in [17], 13.9%; in experiment [18] it was 1.06%. In addition, the inhibition in [19] was 11.9%; in experiment [20], 4.73%.

On to `CCc1nn2ncccc2c1-c1ccnc(NC2CC2)n1`, for which the inhibition was 1.93% in experiment [1]; 2.68% in [2]; 3.56% in experiment [3]; 0.28% in experiment [4]; -2.61% in experiment [5]; 2.22% in experiment [6]. Further, the inhibition in [7] is 3.01%; in [8] it was 1.09%; in [9], 4.1%; in [10], 2.14%; in experiment [11], 2.42%; in experiment [12], -1.38%. Also, the inhibition in experiment [13] was 1.14%; in [14], 3.05%; in experiment [15], 1.03%; in [16] it was 1.62%; in experiment [17], 4.01%; in [18] it was 1.12%. Moreover, the inhibition in [19] stood at 2.41%; in experiment [20] it was 2.89%.

In the case of `CCn1c(-c2nonc2N)nc2cnc(Oc3cccc(NC(=O)c4ccc(N(C)C)cc4)c3)cc21`, the inhibition in [1] is 15.2%; in experiment [2] it was 9.87%; in [3], 49.7%; in [4] it was 16.3%; in experiment [5], 61.9%; in experiment [6], 43.8%. The inhibition in experiment [7] amounted to 83.5%; in experiment [8], 1.59%; in experiment [9], 2.17%; in [10], 2.3%; in experiment [11], 10.1%; in experiment [12], 3.21%. Moreover, the inhibition turned out to be 18.7% in experiment [13]; 1.7% in experiment [14]; 3.54% in [15]; 2.26% in experiment [16]; 2.76% in experiment [17]; 0.25% in experiment [18]. In addition, the inhibition in experiment [19] was determined as 2.17%; in experiment [20], 0.79%.
